Compound activity: PubChem, several laboratories
Rows were chosen to be rich in hits. Some 4.6% of all compounds tested hit in one or more screens of this group.
SKKanGAS inh – blocks kanamycin growth of S. pyogenes SKKanGAS strain. BacTiter-Glo, 6 h. inhibition, % at 7.5 µM. 1.3% of 300,000 active. AID 1662;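 active = mean replicate score, as percent of positive control median, at least 50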;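 note: strain carries kanamycin resistance gene driven by streptokinase promoter and grows in 40 µg/ml kanamycin; loss of luminescence reflects streptokinase promoter inhibition or plain growth inhibition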
NLRP3 yeast inh – NALP3 inhibition in yeast; Yeast reconstituted NLRP3/ASC/caspase-1, beta-gal luminescence, 24 h; inhibition, % at 10 µM; 0.39% of 330,000 active;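 active = inhibition of 50% or more; inactive = inhibition below 50%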
PfHsp90 yeast 2 – reduces growth (ATP signal) of yeast expressing P. falciparum Hsp90; 0.32% of 310,000 active; AID 504621; S. cerevisiae expressing PfHsp90, BacTiter-Glo ATP, 48 h; yeast lacking PDR1 and PDR3 efflux regulators; inhibition, % at 9.4 µM;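 active = every replicate shows inhibition above about 80%, whatever the replicate mean, limit read from the data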
TIM10 inh – TIM10 yeast growth inhibition. S. cerevisiae TIM10 strain growth, BacTiter-Glo luminescence, 24 h. inhibition, % at 10 µM. 1.4% of 330,000 active;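 active = inhibition of 40% or more at the single tested concentration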;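 note: wild-type TIM10 isogenic control strain grown at permissive 25 °C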
tim10-1 inh – tim10-1 yeast growth inhibition. inhibition, % at 20 µM. S. cerevisiae tim10-1 ts strain growth, BacTiter-Glo, 24 h. 2.2% of 330,000 active;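 active = inhibition of at least 40%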;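 note: mutant grown at 25 °C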
tim23-1 inh – tim23-1 yeast growth inhibition | 1.3% of 330,000 active | S. cerevisiae tim23-1 growth, BacTiter-Glo luminescence, 24 h | inhibition, % at 20 µM;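 active = growth inhibition of the mutant yeast at or above 50%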;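 note: temperature-sensitive mutant grown at 25 °C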
tim10-1 confirm – tim10-1 yeast growth inhibition, confirmed; inhibition, % at 20 µM; shares compounds with tim10-1 inh; 56% of 7,400 active; S. cerevisiae tim10-1 ts strain growth, BacTiter-Glo, 24 h;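 active = inhibition of yeast growth at or above a set limit in either of two repeat tests at 20 µM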;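 note: tim10-1 mutant grown at permissive 25 °C to find synthetic lethal compounds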
TIM10 conf – confirmation of TIM10 yeast growth inhibitors; shares compounds with TIM10 inh; S. cerevisiae tim10 strain growth, BacTiter-Glo luminescence, 24 h; inhibition, % at 10 µM; 63% of 4,600 active; AID 463215;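 active = inhibition of yeast growth at or above a set limit in either of two replicates at 10 µM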; note: this counterscreen used the strain with wild-type TIM10
tim23-1 confirm – confirmation of tim23-1 mutant yeast growth inhibitors | shares compounds with tim23-1 inh | S. cerevisiae tim23-1 growth, BacTiter-Glo luminescence, 24 h | inhibition, % at 20 µM | 83% of 4,400 active;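 active = inhibition above about 39% in either of two replicate wells at 20 µM, limit read from the data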;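 note: temperature-sensitive tim23-1 mutant grown at 25 °C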
A number is an active result; i = inactive; ? = inconclusive; nt = no result given.

SMILES	SKKanGAS inh	NLRP3 yeast inh	PfHsp90 yeast 2	TIM10 inh	tim10-1 inh	tim23-1 inh	tim10-1 confirm	TIM10 conf	tim23-1 confirm
COC(=O)C1C2C=CC3(CN(c4cccc(Cl)c4)C(=O)C13)O2 (stereo unspecified)	i	i	i	i	i	i	nt	nt	nt
COc1ccccc1-c1ccc(NC2CCCCC2)nn1	i	i	i	i	43	52	38	nt	41
CC(C)(C)S(=O)N1Cc2cc(CO)ccc2[C@@H]1CCO (stereo partly specified)	nt	nt	i	nt	nt	nt	nt	nt	nt
O=C(N/N=C/c1ccc(Br)cc1)c1ccccc1-n1cccc1	i	i	i	i	42.4	54.1	37.0	nt	51.1
O=c1[nH]c2ccc(Cl)cc2c(O)c1-c1ccccc1	i	i	i	i	i	i	nt	nt	nt
COc1cc(N=c2ssnc2Cl)cc(OC)c1	i	i	i	i	55	76	58	nt	79
COc1ccc(C(=O)N=C2SC3CS(=O)(=O)CC3N2c2ccc(N(C)C)cc2)cc1OC (stereo unspecified)	i	i	i	i	i	i	nt	nt	nt
Cc1c(C(=O)O)sc2nc(CSc3ncc(C(F)(F)F)cc3Cl)[nH]c(=O)c12	i	i	i	i	i	i	nt	nt	nt
O=C(Nc1ncc(Cc2ccccc2)s1)c1cccs1	66	i	i	52	51	72	50	61	52
CCC(Cc1ccccc1)NC(=O)c1ccc2nc(N3CCOCC3)sc2c1 (stereo unspecified)	i	i	i	i	i	i	nt	nt	nt
CCOC(=O)N1CCN(CC(O)COc2cc(C)cc(C)c2)CC1 (stereo unspecified)	i	i	i	i	i	i	nt	nt	nt
Cc1ccc(N2C(=O)CC(Sc3ncn[nH]3)C2=O)cc1C (stereo unspecified)	i	i	i	56	47	77	53	55	49
CC(=O)c1ccccc1Oc1nc(CN2CCOCC2)nc2scc(-c3cccs3)c12	i	i	i	i	i	i	nt	nt	nt
CC(=O)c1ccc(OC(=O)C2CSC3(C)CCC(=O)N23)cc1 (stereo unspecified)	nt	i	i	i	i	i	nt	nt	nt
O=C(Nc1ccc(OC(F)F)c(Cl)c1)c1cccc(OC(F)F)c1	i	i	i	63	71	71	63	59	76
CC(C)N(CCC(=O)c1ccc2ccccc2c1)Cc1ccccc1	nt	i	113.6	i	92.3	57.8	92.4	nt	86.0
O=C(O)c1cccc(N/N=C/c2cc(Br)cc(Br)c2O)c1	i	i	110	i	49	78	42	nt	74
CC(C)[C@H](NC(=O)c1ccccc1Cl)C(=O)OCC(=O)NCc1ccc2c(c1)OCO2	nt	i	i	i	i	i	nt	nt	nt
CC12CCC(C(=O)N(CSC(=S)N/N=C\c3ccccc3Cl)C1=O)C2(C)C (stereo unspecified)	i	i	i	57	41	59	i	i	41
COc1ccc2[nH]cc(CCNC(=O)CS(=O)(=O)Cc3ccccc3)c2c1	i	i	i	i	i	i	nt	nt	nt
O=C(CCNC(=O)c1ccccc1Cl)Nc1nc(-c2ccc(F)cc2)cs1	i	i	i	i	i	i	nt	nt	nt
O=C(Nc1nc(-c2cc(Cl)sc2Cl)cs1)c1ccc(Br)s1	i	i	i	i	i	i	nt	nt	nt
Cc1ccc(S(=O)(=O)N(Cc2ccc(C(F)(F)F)cc2)C(=O)N2CCN(C)CC2)cc1	i	i	i	i	i	i	nt	nt	nt
Cc1c(C(=O)OCC(=O)N(C)c2ccccc2)oc2ccccc12	i	i	i	i	48.5	56.5	43.5	nt	59.8
Cc1c(O)ccc2c3c(c(=O)oc12)CCC(C)C3 (stereo unspecified)	i	i	i	i	i	i	nt	nt	nt
SMILES	SKKanGAS inh	NLRP3 yeast inh	PfHsp90 yeast 2	TIM10 inh	tim10-1 inh	tim23-1 inh	tim10-1 confirm	TIM10 conf	tim23-1 confirm
Cc1cc(C)nc(SCC(=O)Nc2nc(-c3ccccc3)c(-c3ccccc3)o2)n1	i	i	i	i	i	i	nt	nt	nt
CCOC(=O)c1ccsc1NC(=O)CCS(=O)(=O)c1ccccc1	i	i	i	43	54	62	42	38	51
O=C(CCS(=O)(=O)c1ccc(Cl)cc1)NCCc1c[nH]c2ccccc12	i	i	i	i	i	i	nt	nt	nt
COc1ccc(OC)c(C(c2nnnn2C2CCCC2)N2CCc3ccccc3C2)c1 (stereo unspecified)	i	i	i	i	42	52	38	nt	42
O=C(NC(=S)Nc1ccccc1[N+](=O)[O-])c1ccccc1	i	i	i	i	i	i	nt	nt	nt
CS(=O)(=O)Nc1ccccc1C(=O)NCCSc1ccc(Cl)cc1	i	i	i	i	i	i	nt	nt	nt
O=C(C1=NN(c2ccccc2)C(=O)CC1)N1CCc2ccccc2C1	i	i	i	i	i	i	nt	nt	nt
COC(=O)N/N=C/c1sc(N2CCCCC2)nc1-c1cccs1	i	i	i	i	45	53	33	nt	47
CCc1c(O)cc2n(c1=O)-c1ccc(Cl)cc1C2(C)C	i	i	i	42	44	52	34	i	49
Cc1cccnc1NC(=O)c1ccc([N+](=O)[O-])o1	i	i	i	i	i	i	nt	nt	nt
COC(=O)c1ccccc1NC(=O)CCS(=O)(=O)c1ccc(Br)s1	i	i	nt	i	44	55	44	nt	47
CCCCOC(=O)n1c(=O)oc2cc(S(=O)(=O)N3CCCCC3)ccc21	i	i	i	43	40	52	39	i	55
O=C(CSCc1ccccc1Br)N/N=C/c1ccc2c(c1)OCO2	i	i	i	i	51	60	46	nt	50
O=[N+]([O-])c1ccc2[nH]c3c(c2c1)CCCC3	i	i	i	i	65	66	57	nt	66
O=C(CN1C(=O)NC2(CCCc3ccccc32)C1=O)c1ccc(F)c(F)c1 (stereo unspecified)	nt	i	i	i	i	i	nt	nt	nt
C=CC(=O)N1C/C(=C/c2ccccc2)C(=O)/C(=C\c2ccccc2)C1	nt	nt	i	nt	nt	nt	nt	nt	nt
CN1C(=O)C2C(c3ccc(N(C)C)cc3)NN(Cc3ccccc3)C2C1=O (stereo unspecified)	i	i	i	i	i	i	nt	nt	nt
CS/C(N)=N/N=C/c1cc(Br)cc(Br)c1O	?	i	i	71.3	47.3	75.8	61.4	61.2	78.6
CCC(CC)c1nnc(NC(=O)C2COc3ccccc3O2)s1 (stereo unspecified)	i	i	i	i	47	50	46	nt	53
N#CCCN(C(=O)COC(=O)c1ccc(CNS(=O)(=O)c2ccc(F)c(Cl)c2)cc1)c1ccc(F)cc1	i	i	i	i	i	i	nt	nt	nt
Cc1c(N=Cc2cc(Br)cc(Br)c2O)cccc1C(=O)O	i	i	102	42	59	83	50	i	90
CCCn1nc(NC(=O)c2cccs2)c2cc3ccccc3nc21	i	i	nt	i	49	52	37	nt	51
CCOn1c(=O)c(-c2cccs2)[n+]([O-])c2ccccc21	i	i	i	i	57	62	41	nt	68
